This is a sample that favours compounds with a hit; in the whole collection about 2.8% have one here.
LGR2 antag = blocks bursicon-induced cAMP signaling via Drosophila LGR2 | HEK293 LGR2, CRE-luciferase, bursicon-stimulated, 4 h | inhibition, % at 9.99 µM | 380,000 tested, 0.35% active;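 active means drop in luminescence signal, shown as inhibition above about 50% in the replicate tests, limit read from the data, passing the limit was not always enough; inconclusive means probably only some replicates passing the limit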;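 further: agonist challenge used bursicon conditioned medium at about half maximal strength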
EWS-Fli inh = inhibitors of EWS/Fli oncoprotein transcriptional activity | A673 NR0B1-luciferase reporter, viability-normalised | inhibition, % at 12.6 µM | 350,000 tested, 0.67% active | AID 651661;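 active means mean inhibition of at least 50% after viability correction, with every replicate also passing that limit; inconclusive means mean reaches 50% but only one of two replicates passes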;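 further: firefly luciferase signal divided by Alamar Blue viability fluorescence both relative to DMSO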
PAX8 inh HTS = lowers PAX8-driven luciferase in RMG-I cells; RMG-I TPO-luciferase reporter, SteadyGlo, 24 h; inhibition, % at 12.6 µM; 360,000 tested, 1.2% active;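 active means mean replicate inhibition at least 60% with every replicate also reaching 60%; inconclusive means only one of the two criteria is met; inactive means mean below 60% and not all replicates reaching 60%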;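 further: luciferase light reporting Pax8 driven TPO promoter activity; plate controls were median of neutral control wells for no effect and mitoxantrone controls for full effect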
TWEAK-Fn14 inh = TWEAK-Fn14 signaling inhibition; 360,000 tested, 2% active; TWEAK-stimulated Fn14 reporter cells, luciferase luminescence, 8 h; AID 1159606; inhibition, % at 10 µM; in the data active means inhibition above about 50%
TROY NFkB inh = TROY signaling inhibition. 360,000 tested, 0.98% active. AID 1347056. inhibition, % at 10 µM. Q293 LMP1-TROYcd NF-kB luciferase reporter, 4 h;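 active means compounds whose plate-normalised and pattern-corrected inhibition of the luciferase reporter signal at the single screening dose is 50% or more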
* hit, by the source's call; u = inconclusive; x = not tested or not shown.

SMILES	LGR2 antag	EWS-Fli inh	PAX8 inh HTS	TWEAK-Fn14 inh	TROY NFkB inh
COc1cc2nc(NC(=O)c3ccco3)sc(=O)c2cc1OC	19.4	-2.4	-7.4	71.3*	-4.8
Cc1c(C(=O)Nc2nonc2-c2ccc(F)cc2)oc2ccc(F)cc12	17.8	41.0	28.5	78.5*	38.8
CCCCc1nnc(NC(=O)CCS(=O)(=O)c2ccc(C)cc2)s1	-2.3	-23.9	78.8*	-0.9	-15.7
CN(CC(=O)Nc1cccc(F)c1)C(=O)Cc1ccsc1	-0.6	-2.2	7.8	-0.3	-2.4
Cc1ccc(S(=O)(=O)Nc2ccc3c(c2)C(=O)N([C@H](C)CO)C[C@H](C)[C@H](CN(C)Cc2ccc(C(=O)O)cc2)OCCCC[C@@H](C)O3)cc1	-1.6	-33.3	-15.5	x	x
COc1ccc(S(=O)(=O)N2CCCC(C(=O)NCC3CCCO3)C2)cc1C (stereo unspecified)	6.8	x	0.6	92.8*	-7.4
COc1ccccc1NC(=O)N[C@H]1CC[C@H](CCn2cc(-c3ccccc3OC)nn2)O[C@@H]1CO	x	19.4	-31.4	x	x
CSc1ncc(Cl)c(C(=O)Nc2nnc(SC)s2)n1	x	x	x	-32.0	4.6
C[C@@H]1CN([C@H](C)CO)C(=O)Cc2cc(NC(=O)NC3CCCCC3)ccc2O[C@H]1CN(C)Cc1ccccc1	4.2	-8.7	10.9	x	x
O=C(N/N=C/c1ccc[nH]1)c1ccc(O)cc1	-25.2	-6.7	1.6	-3.3	3.0
CCC(=O)NC[C@@H]1[C@H](c2ccccc2)[C@@H](CO)N1C(=O)C1CCC1	-0.3	-4.1	6.1	x	x
CC(=O)c1cccc(NC(=O)c2ccc3c(c2)CCN3S(=O)(=O)c2ccccc2)c1	3.5	13.4	2.5	73.8*	49.5
C[C@H](CO)N1C[C@H](C)[C@H](CN(C)Cc2ccc(C(F)(F)F)cc2)OCCCC[C@H](C)Oc2ccc(NS(=O)(=O)c3ccc(F)cc3)cc2C1=O	13.3	73.3*	106.1*	x	x
CC(C)CCN1CCN(Cc2cc(F)ccc2-n2cccn2)CC1CCO (stereo unspecified)	-12.4	4.8	-1.0	-12.1	7.2
Nc1ccc(-c2nc3ccc(N)cc3s2)cc1	53.2*	49.5	39.8	74.0*	27.9
CC(Nc1ccc2c(c1)OCCO2)C(=O)Nc1ccc2c(c1)OCO2 (stereo unspecified)	4.7	7.0	-3.1	59.0*	50.3*
Cc1cc(C(=O)OCC(=O)NCc2ccco2)c(C)n1-c1ccc(F)cc1	x	x	x	9.9	10.8
O=S(=O)(Nc1cccnc1Cl)c1ccc(F)cc1	16.2	4.2	-4.4	-3.3	-9.6
CCOc1ccc(CCNC(=O)CSc2nn(-c3ccc(C)c(Cl)c3)c(=S)s2)cc1OCC	-12.7	19.1	81.5*	-56.2	5.9
O=C(/C=C/c1cccc(Cl)c1)c1ccc([N+](=O)[O-])o1	86.1*	76.7*	102.9*	100.7*	75.6*
Cc1ccc(C2=NNC(c3cccc(F)c3)S2)cc1 (stereo unspecified)	x	u	6.6	64.7*	53.9*
COC(=O)c1c(C)oc2ccc(N(C(=O)c3ccncc3)S(=O)(=O)c3ccccc3)cc12	x	x	x	29.0	48.9
CCCCNS(=O)(=O)c1ccc2nc(SCC(N)=O)[nH]c2c1	-2.3	-7.2	-4.9	-6.8	2.8
Cc1ccc(/C=C/c2nc3ccccc3c(=O)[nH]2)cc1	84.4*	69.6*	-0.6	74.9*	51.5*
CN(C)CCCNC(=O)C[C@H]1C=C[C@@H](NC(=O)Cc2cccnc2)[C@@H](CO)O1	6.0	-4.8	6.5	x	x
SMILES	LGR2 antag	EWS-Fli inh	PAX8 inh HTS	TWEAK-Fn14 inh	TROY NFkB inh
CCCCNC(=O)Cn1cnc2c(cnn2-c2ccc(C)cc2)c1=O	-6.1	-45.5	8.7	18.2	2.4
COc1cc2c(c(OC)c1OC)-c1ccc(NCc3ccccc3)c(=O)cc1C(NC(C)=O)CC2 (stereo unspecified)	-10.1	36.2	84.3*	4.3	0.9
COc1cc(N=c2c([N+](=O)[O-])nn(-c3ccc4c(c3)OCCO4)n2O)cc(OC)c1	-2.8	x	x	41.0	53.5*
C[C@@H]1CN([C@@H](C)CO)S(=O)(=O)c2ccc(C#Cc3ccc(F)cc3)cc2O[C@H]1CN(C)C(=O)NC1CCCCC1	34.3	-3.6	99.0*	x	x
Cc1ccc(S(=O)(=O)NCC[C@H]2CC[C@@H](NC(=O)Nc3cccc(F)c3)[C@@H](CO)O2)cc1	-11.1	-1.6	-1.2	x	x
COc1ccc(/C=C/C(=O)Nc2sc3c(c2C(=O)NCc2cccnc2)CCCC3)cc1	-12.6	x	x	52.6*	5.6
O=C(Nc1ccc(-c2ccccc2)cc1)[C@@H]1[C@@H](CO)[C@@H]2Cn3c(cccc3=O)[C@@H]2N1CC1CCCCC1	21.8	8.6	x	x	x
CC(=O)Nc1sc2c(c1C#N)CCCC2	x	x	-31.6	-23.7	-41.5
COc1ccc([Si](C)(C)[C@H]2[C@H](CCO)O[C@@]3(C(=O)N(Cc4ccccc4)c4ccc(NC(C)=O)cc43)[C@@H]2C)cc1	x	30.0	53.5	x	x
Cc1noc(C)c1NC(=O)N(C)C[C@H]1Oc2c(cccc2N(C)C)C(=O)N([C@@H](C)CO)C[C@@H]1C	18.9	5.3	-27.2	x	x
C(=Cc1c[nH]c2ccccc12)c1nccc2ccccc12	94.1*	21.8	-1.6	89.0*	64.8*
C[C@@H]1CCCCO[C@@H](CN(C)S(=O)(=O)c2cn(C)cn2)[C@H](C)CN([C@@H](C)CO)C(=O)c2cc(NC(=O)Nc3ccc(F)cc3)ccc2O1	45.9	-3.2	-3.4	x	x
CC(C)NC(=O)N(C)C[C@@H]1Oc2ccc(NS(=O)(=O)c3ccc(Cl)cc3)cc2C(=O)N([C@H](C)CO)C[C@H]1C	10.4	1.9	11.0	x	x
O=C(C1CCC1)N1C[C@@H]2[C@H](c3ccccc31)[C@H](CO)N2C(=O)Nc1cccc(F)c1	-4.0	2.9	-6.3	x	x
CC(=O)Cn1ncc(Br)c(Br)c1=O	106.1*	30.5	83.7*	86.1*	64.8*
COc1cc(C(=O)Nc2nc3ccc(C)cc3s2)ccc1OCc1c(C)noc1C	x	x	x	50.4*	-19.3
CCOc1ccc(/C=C2\SC(=S)N(CCCC(=O)NCCCN3CCOCC3)C2=O)cc1	-18.0	81.4*	49.7	25.5	8.7
C[C@H](CO)N1C[C@H](C)[C@@H](CN(C)C(=O)Nc2ccc3c(c2)OCO3)OCCCC[C@H](C)Oc2ccc(N(C)C)cc2C1=O	1.8	1.9	13.7	x	x
C[C@H](CO)N1C[C@H](C)[C@H](CN(C)C(=O)Nc2ccc3c(c2)OCO3)Oc2ccc(NS(C)(=O)=O)cc2C1=O	-1.1	-3.8	x	x	x
O=C(Nc1nc(-c2ccco2)cs1)c1ccccc1	x	x	x	-1.2	8.6
COc1cc(/C=C/C(=O)c2ccc([N+](=O)[O-])o2)ccc1O	24.0	55.3*	59.3	96.8*	51.7*
C[C@@H]1CN([C@H](C)CO)C(=O)c2cc(NC(=O)Nc3ccc4c(c3)OCO4)ccc2O[C@@H](C)CCCCO[C@H]1CN(C)S(=O)(=O)c1ccccc1	10.6	-10.5	31.3	x	x
COc1cc(/C=C2\COC/C(=C\c3cc(OC)c(OC)c(OC)c3)C2=O)cc(OC)c1OC	x	73.7*	106.1*	101.8*	77.6*
CN(CC(=O)Nc1cccc(F)c1)C(=O)CCCc1cccs1	-7.8	-6.6	96.8*	2.4	11.5

Screening data: PubChem BioAssay, several laboratories
